Assay results: the supplement of paper PMC12067926

Experiments:
Experiment in all cases: relative growth (AUC of 72 h growth curve relative to DMSO control, dAUC) (ratio); higher = more growth (less inhibition), active = hit call of the paper
Conditions in all cases: 20 µM;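 active = growth AUC significantly below the DMSO wells by Dunnett test; inactive = the rest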
[1] = tested on: Aeromonas 1 (Aeromonas sp. AE235)
In short: (§1)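 Each chemical was tested at 20 µM (1% DMSO) in 96-well plates seeded with a 1:100 dilution of cultures grown to carrying capacity in Luria–Bertani medium. These were isolates from Icelandic stream sediments and Silwood Park soil, as well as whole sediment communities. A plate reader took A600 readings hourly over 72 h, and three biological replicates were averaged. Relative growth (dAUC) is the spline-integrated area under the growth curve relative to the mean of the DMSO controls.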

[2] = tested on: Aeromonas 2 (Aeromonas sobria)
In short: as §1

[3] = tested on: Aeromonas 3 (Aeromonas popoffii)
In short: as §1

[4] = tested on: Argrobacterium 1 (Agrobacterium sp.)
In short: as §1

[5] = tested on: Arthrobacter 1 (Arthrobacter humicola)
In short: as §1

[6] = tested on: Arthrobacter 2 (Arthrobacter humicola)
In short: as §1

[7] = tested on: Arthrobacter 3 (Arthrobacter sp.)
In short: as §1

Community 10 = tested on: Community 10
In short: as §1

Community 4 = tested on: Community 4
In short: as §1

Community 6 = tested on: Community 6
In short: as §1

Community 7 = tested on: Community 7
In short: as §1

Community 8 = tested on: Community 8
In short: as §1

Community 9 = tested on: Community 9
In short: as §1

[8] = tested on: Flavobacterium 1 (Flavobacterium glaciei)
In short: as §1

[9] = tested on: Flavobacterium 2 (Flavobacterium succinicans)
In short: as §1

[10] = tested on: Hymenobacter 1 (Hymenobacter glaciei)
In short: as §1

[11] = tested on: Microbacterium 1 (Microbacterium arborescens)
In short: as §1

[12] = tested on: Neobacillus 1 (Neobacillus soli)
In short: as §1

[13] = tested on: Oryzobacter 1 (Oryzobacter terrae)
In short: as §1

[14] = tested on: Paenibacillus 1 (Paenibacillus castaneae)
In short: as §1

| Compound | relative growth [1] | relative growth [2] | relative growth [3] | relative growth [4] | relative growth [5] | relative growth [6] | relative growth [7] | relative growth (Community 10) | relative growth (Community 4) | relative growth (Community 6) | relative growth (Community 7) | relative growth (Community 8) | relative growth (Community 9) | relative growth [8] | relative growth [9] | relative growth [10] | relative growth [11] | relative growth [12] | relative growth [13] | relative growth [14] |
| --- | --- | --- | --- | --- | --- | --- | --- | --- | --- | --- | --- | --- | --- | --- | --- | --- | --- | --- | --- | --- |
| CS(=O)(=O)c1cc(C(F)(F)F)ccc1C(=O)c1cnoc1C1CC1 | 1.02 (inactive) | 1.01 (inactive) | 1.04 (inactive) | 1.01 (inactive) | 1.1 (inactive) | 1.08 (inactive) | 1.04 (inactive) | 1.13 (inactive) | 1.14 (inactive) | 1.13 (inactive) | 0.983 (inactive) | 1.02 (inactive) | 1.09 (inactive) | 1.01 (inactive) | 1.07 (inactive) | 1.04 (inactive) | 1.02 (inactive) | 1.06 (inactive) | 0.94 (inactive) | 1.13 (inactive) |
| COC(=O)c1ccccc1S(=O)(=O)NC(=O)Nc1nc(C)nc(OC)n1 | 1.02 (inactive) | 1.01 (inactive) | 1.07 (inactive) | 0.964 (inactive) | 1.16 (inactive) | 1.14 (inactive) | 1.01 (inactive) | 1.23 (inactive) | 1.16 (inactive) | 1.12 (inactive) | 0.941 (inactive) | 1.1 (inactive) | 1.1 (inactive) | 1.09 (inactive) | 1.08 (inactive) | 1.14 (inactive) | 1.01 (inactive) | 1.11 (inactive) | 0.997 (inactive) | 1.16 (inactive) |
| CCc1cc(C)cc(CC)c1-c1c(OC(=O)C(C)(C)C)n2n(c1=O)CCOCC2 | 0.987 (inactive) | 0.978 (inactive) | 1.02 (inactive) | 0.957 (inactive) | 1.01 (inactive) | 0.873 (inactive) | 0.917 (inactive) | 0.925 (inactive) | 0.852 (inactive) | 0.906 (inactive) | 1.05 (inactive) | 0.968 (inactive) | 0.884 (inactive) | 1.02 (inactive) | 0.943 (inactive) | 0.947 (inactive) | 1.03 (inactive) | 0.861 (inactive) | 1.01 (inactive) | 0.956 (inactive) |
| COc1ccc(C(=CC(=O)N2CCOCC2)c2ccc(Cl)cc2)cc1OC (mixture of isomers) | 0.973 (inactive) | 0.993 (inactive) | 0.998 (inactive) | 1.03 (inactive) | 1.06 (inactive) | 0.983 (inactive) | 0.973 (inactive) | 0.919 (inactive) | 1.07 (inactive) | 0.974 (inactive) | 0.947 (inactive) | 0.986 (inactive) | 1.03 (inactive) | 1.07 (inactive) | 0.979 (inactive) | 1.05 (inactive) | 1.03 (inactive) | 1.02 (inactive) | 1.12 (inactive) | 0.961 (inactive) |
| COCC(=O)N(c1c(C)cccc1C)C(C)C(=O)OC (stereo not given) | 1.03 (inactive) | 1.04 (inactive) | 1.04 (inactive) | 1.01 (inactive) | 0.944 (inactive) | 0.862 (inactive) | 0.994 (inactive) | 1.06 (inactive) | 1.05 (inactive) | 1.03 (inactive) | 1.08 (inactive) | 0.993 (inactive) | 1.09 (inactive) | 0.939 (inactive) | 0.99 (inactive) | 1.03 (inactive) | 1.02 (inactive) | 0.986 (inactive) | 1.01 (inactive) | 1.03 (inactive) |
| CCOP(=S)(OCC)Oc1nc(Cl)c(Cl)cc1Cl | 1.05 (inactive) | 1 (inactive) | 1.06 (inactive) | 0.979 (inactive) | 1.04 (inactive) | 0.994 (inactive) | 1.08 (inactive) | 0.928 (inactive) | 0.974 (inactive) | 0.953 (inactive) | 0.998 (inactive) | 1.02 (inactive) | 1.06 (inactive) | 1.05 (inactive) | 0.996 (inactive) | 1.07 (inactive) | 0.991 (inactive) | 1.07 (inactive) | 1.04 (inactive) | 1.04 (inactive) |
| Nc1c([N+](=O)[O-])ccc(Oc2ccccc2)c1Cl | 0.959 (inactive) | 0.953 (inactive) | 0.961 (inactive) | 0.972 (inactive) | 0.894 (inactive) | 0.826 (inactive) | 0.957 (inactive) | 0.833 (inactive) | 0.851 (inactive) | 0.856 (inactive) | 0.955 (inactive) | 1.03 (inactive) | 0.907 (inactive) | 0.864 (inactive) | 0.917 (inactive) | 1.09 (inactive) | 1.03 (inactive) | 0.913 (inactive) | 1.05 (inactive) | 0.843 (inactive) |
| CNC(=O)CSP(=S)(OC)OC | 0.944 (inactive) | 0.984 (inactive) | 0.967 (inactive) | 1.02 (inactive) | 1.04 (inactive) | 0.992 (inactive) | 0.978 (inactive) | 0.887 (inactive) | 0.765 (inactive) | 0.957 (inactive) | 1.12 (inactive) | 0.999 (inactive) | 0.921 (inactive) | 1.06 (inactive) | 0.966 (inactive) | 0.971 (inactive) | 1 (inactive) | 0.948 (inactive) | 1.07 (inactive) | 0.975 (inactive) |
| Cc1cc(C(F)(C(F)(F)F)C(F)(F)F)ccc1NC(=O)c1cccc(I)c1C(=O)NC(C)(C)CS(C)(=O)=O | 0.939 (inactive) | 0.974 (inactive) | 1.41 | 0.695 (active) | 0.792 (inactive) | 1.02 (inactive) | 0.822 (inactive) | 1.21 (inactive) | 0.805 (inactive) | 0.894 (inactive) | 1.15 (inactive) | 1.07 (inactive) | 0.75 (inactive) | 0.818 (inactive) | 1.2 (inactive) | 0.857 (inactive) | 0.925 (inactive) | 1.09 (inactive) | 0.97 (inactive) | 1.02 (inactive) |
| CC(C)(C)c1ccc(CSc2cnn(C(C)(C)C)c(=O)c2Cl)cc1 | 1.02 (inactive) | 0.975 (inactive) | 1.03 (inactive) | 1.01 (inactive) | 1.02 (inactive) | 0.875 (inactive) | 0.98 (inactive) | 0.941 (inactive) | 1.01 (inactive) | 1.04 (inactive) | 1.12 (inactive) | 1.03 (inactive) | 0.994 (inactive) | 0.923 (inactive) | 1 (inactive) | 1.01 (inactive) | 1.08 (inactive) | 0.915 (inactive) | 1.04 (inactive) | 0.971 (inactive) |
| CNC(=O)/C=C(\C)OP(=O)(OC)OC | 0.951 (inactive) | 0.972 (inactive) | 0.995 (inactive) | 0.984 (inactive) | 0.943 (inactive) | 0.906 (inactive) | 0.94 (inactive) | 0.927 (inactive) | 0.942 (inactive) | 0.973 (inactive) | 1.14 (inactive) | 0.954 (inactive) | 0.956 (inactive) | 0.897 (inactive) | 0.954 (inactive) | 0.933 (inactive) | 0.986 (inactive) | 0.937 (inactive) | 1.11 (inactive) | 0.944 (inactive) |
| CCCN(CCOc1c(Cl)cc(Cl)cc1Cl)C(=O)n1ccnc1 | 1.02 (inactive) | 0.971 (inactive) | 1 (inactive) | 1.01 (inactive) | 0.702 (inactive) | 0.209 (active) | 0.352 (active) | 0.868 (inactive) | 0.934 (inactive) | 0.982 (inactive) | 0.969 (inactive) | 1.02 (inactive) | 0.998 (inactive) | 0.335 (active) | 0.935 (inactive) | 0.75 (inactive) | 0.953 (inactive) | 1.05 (inactive) | 0.236 (active) | 0.59 (active) |
| C/C(=N\C#N)N(C)Cc1ccc(Cl)nc1 | 0.986 (inactive) | 1.01 (inactive) | 1.04 (inactive) | 0.965 (inactive) | 1.03 (inactive) | 0.972 (inactive) | 0.973 (inactive) | 1.15 (inactive) | 1 (inactive) | 1.05 (inactive) | 1.02 (inactive) | 1.05 (inactive) | 0.986 (inactive) | 0.92 (inactive) | 1.02 (inactive) | 0.997 (inactive) | 0.997 (inactive) | 0.993 (inactive) | 1.07 (inactive) | 1.06 (inactive) |
| C[C@@H]1[C@@H](c2ccc(Cl)cc2)SC(=O)N1C(=O)NC1CCCCC1 | 1.02 (inactive) | 1.02 (inactive) | 1.01 (inactive) | 1.04 (inactive) | 0.906 (inactive) | 0.925 (inactive) | 1.02 (inactive) | 1.03 (inactive) | 0.946 (inactive) | 1.02 (inactive) | 1.05 (inactive) | 1.05 (inactive) | 1.05 (inactive) | 0.937 (inactive) | 1.02 (inactive) | 1.12 (inactive) | 1.04 (inactive) | 1.06 (inactive) | 0.912 (inactive) | 1.02 (inactive) |
| CCC(C)c1ccccc1OC(=O)NC (stereo not given) | 1 (inactive) | 0.975 (inactive) | 0.991 (inactive) | 1.06 (inactive) | 0.921 (inactive) | 1.08 (inactive) | 1.08 (inactive) | 1.08 (inactive) | 1.06 (inactive) | 1.07 (inactive) | 1.02 (inactive) | 1.05 (inactive) | 1.07 (inactive) | 1.11 (inactive) | 1.02 (inactive) | 0.856 (inactive) | 1.04 (inactive) | 1.06 (inactive) | 0.993 (inactive) | 1 (inactive) |
| CC(C)N1C(=O)N(c2ccccc2)CS/C1=N\C(C)(C)C | 1.04 (inactive) | 1.1 (inactive) | 1.01 (inactive) | 1.07 (inactive) | 0.994 (inactive) | 0.59 (active) | 0.868 (inactive) | 0.858 (inactive) | 1.02 (inactive) | 1.02 (inactive) | 1.09 (inactive) | 1.08 (inactive) | 1.03 (inactive) | 0.891 (inactive) | 0.947 (inactive) | 1.06 (inactive) | 1.07 (inactive) | 0.906 (inactive) | 0.973 (inactive) | 1 (inactive) |
